Test results taken from the supplement of paper PMC10849652.
Targets with a hit are over-represented here; the source holds about 7,900 in all. About 0.6% of all pairs of compound and target were hits.

Assays:
Assay in all cases: log2 fold change, soluble protein after heating vs DMSO (PISA); higher = thermal stabilisation; K562 cells, 10 uM, 30 min; active = over 0.2 and 3.5 SD of the protein, either way, in both replicates (recomputed)
[1] = compound: CC1=C(C=C(C=C1)NC(=O)C2=CC(=CC=C2)C(C)(C)C#N)NC3=CC4=C(C=C3)N=CN(C4=O)C
Method in brief: (§1)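 K562 cells at 2×10^6 cells/mL were treated with 10 μM compound for 30 min. Aliquots were heated for 3 min across 48°C-58°C, pooled, and extracted in PBS with 0.5% NP-40 at 4°C; soluble protein was the supernatant after 21,000xg for 90 min. Soluble protein was quantified by TMTpro 16plex LC-MS/MS with channel sums equalised, and reported as log2 fold change in thermal stability against DMSO controls, with values from duplicates.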

[2] = compound: CC1=C(C=C(C=C1)NC(=O)C2=CC(=CC=C2)N(C)C)NC(=O)C3=CC=C(C=C3)O
Method in brief: as §1

[3] = compound: CC1=CC=C(C=C1)SC2=C3C=C(SC3=CN=C2)C(=O)N
Method in brief: as §1

[4] = compound: CC1=NC(=CC=C1)C2=C(N=C(N2)C(C)(C)C)C3=CC4=NC=CN=C4C=C3
Method in brief: as §1

Nexturastat A = compound: CCCCN(Cc1ccc(C(=O)NO)cc1)C(=O)Nc1ccccc1 [Nexturastat A]
Method in brief: as §1

vemurafenib = compound: CCCS(=O)(=O)Nc1ccc(F)c(C(=O)c2c[nH]c3ncc(-c4ccc(Cl)cc4)cc23)c1F [vemurafenib]
Method in brief: as §1

[5] = compound: CCCS(=O)(=O)Nc1ccc(F)c(C(=O)c2c[nH]c3ncc(Cl)cc23)c1F
Method in brief: as §1

[6] = compound: CCCc1cc(C)[nH]c(=O)c1CNC(=O)c1cc(-c2ccnc(N3CCN(C)CC3)c2)cc2c1cnn2C(C)C
Method in brief: as §1

givinostat = compound: CCN(CC)Cc1ccc2cc(COC(=O)Nc3ccc(C(=O)NO)cc3)ccc2c1 [givinostat]
Method in brief: as §1

barasertib = compound: CCN(CCCOc1ccc2c(Nc3cc(CC(=O)Nc4cccc(F)c4)[nH]n3)ncnc2c1)CCOP(=O)(O)O [barasertib]
Method in brief: as §1

[7] = compound: CC[C@@H]1C(=O)N(C)c2cnc(Nc3ccc(C(=O)NC4CCN(C)CC4)cc3OC)nc2N1C1CCCC1
Method in brief: as §1

volasertib = compound: CC[C@@H]1C(=O)N(C)c2cnc(Nc3ccc(C(=O)N[C@H]4CC[C@H](N5CCN(CC6CC6)CC5)CC4)cc3OC)nc2N1C(C)C [volasertib]
Method in brief: as §1

[8] = compound: CC[C@H](C)N1C=C(C2=C(C=C(C=C21)C3=CN=C(C=C3)N4CCNCC4)C(=O)NCC5=C(C=C(NC5=O)C)C)C
Method in brief: as §1

epoxomicin = compound: CC[C@H](C)[C@@H](C(=O)N[C@@H]([C@@H](C)O)C(=O)N[C@@H](CC(C)C)C(=O)[C@]1(CO1)C)NC(=O)[C@H]([C@@H](C)CC)N(C)C(=O)C [epoxomicin]
Method in brief: as §1

[9] = compound: CCn1c(C(=O)N(C2CC2)C2CC2)cc2c3c(ncn3C)c(Nc3cc(C)n(C)n3)nc21
Method in brief: as §1

[10] = compound: CN(C)CC(=O)Nc1ccc2[nH]c(=O)c3ccccc3c2c1
Method in brief: as §1

rosiglitazone = compound: CN(CCOC1=CC=C(C=C1)C[C@H]2C(=O)NC(=O)S2)C3=CC=CC=N3 (racemic) [rosiglitazone]
Method in brief: as §1

[11] = compound: CN1C2=C(C3=C1C(=O)N(N=C3)CC4=CC(=CC=C4)N)SC(=C2)S(=O)C
Method in brief: as §1

[12] = compound: CCn1cc(-c2ccnc3[nH]c(-c4cccc(CN(C)C)c4)cc23)c(-c2ccc(NC(=O)N(C)C)cc2)n1
Method in brief: as §1

[13] = compound: CN1CCC(CNc2ccc3ncc(-c4cccc(OC(F)(F)F)c4)n3n2)CC1
Method in brief: as §1

Chain of UniProt P08514 (P08514 whole entry, looked up): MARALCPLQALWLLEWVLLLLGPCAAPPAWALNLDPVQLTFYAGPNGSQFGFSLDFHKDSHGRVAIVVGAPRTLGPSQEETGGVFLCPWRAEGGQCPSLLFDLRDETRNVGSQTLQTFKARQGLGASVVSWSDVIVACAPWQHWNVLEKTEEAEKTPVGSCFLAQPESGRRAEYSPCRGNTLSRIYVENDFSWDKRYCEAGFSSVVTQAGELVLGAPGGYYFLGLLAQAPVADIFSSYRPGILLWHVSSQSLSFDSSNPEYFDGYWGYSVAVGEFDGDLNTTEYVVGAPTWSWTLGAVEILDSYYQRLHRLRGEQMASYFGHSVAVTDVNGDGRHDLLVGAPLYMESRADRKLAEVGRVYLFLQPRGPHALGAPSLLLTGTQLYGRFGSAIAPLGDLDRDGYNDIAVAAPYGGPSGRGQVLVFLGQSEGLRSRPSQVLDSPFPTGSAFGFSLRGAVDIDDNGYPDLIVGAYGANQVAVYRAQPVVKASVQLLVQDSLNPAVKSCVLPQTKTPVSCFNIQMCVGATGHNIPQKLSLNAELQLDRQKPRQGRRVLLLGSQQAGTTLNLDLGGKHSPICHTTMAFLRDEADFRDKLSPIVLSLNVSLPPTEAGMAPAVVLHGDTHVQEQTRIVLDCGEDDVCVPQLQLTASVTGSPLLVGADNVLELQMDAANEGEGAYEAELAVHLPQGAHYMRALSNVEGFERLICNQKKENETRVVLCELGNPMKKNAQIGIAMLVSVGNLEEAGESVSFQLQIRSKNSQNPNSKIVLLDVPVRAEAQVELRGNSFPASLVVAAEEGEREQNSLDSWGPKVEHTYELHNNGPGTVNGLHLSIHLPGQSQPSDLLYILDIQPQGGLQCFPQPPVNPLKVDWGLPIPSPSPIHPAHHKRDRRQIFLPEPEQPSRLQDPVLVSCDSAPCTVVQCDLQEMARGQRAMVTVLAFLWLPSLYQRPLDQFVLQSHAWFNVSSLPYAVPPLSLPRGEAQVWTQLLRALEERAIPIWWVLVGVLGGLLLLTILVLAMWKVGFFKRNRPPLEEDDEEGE
Chain of UniProt Q13422 (Q13422 whole entry, looked up): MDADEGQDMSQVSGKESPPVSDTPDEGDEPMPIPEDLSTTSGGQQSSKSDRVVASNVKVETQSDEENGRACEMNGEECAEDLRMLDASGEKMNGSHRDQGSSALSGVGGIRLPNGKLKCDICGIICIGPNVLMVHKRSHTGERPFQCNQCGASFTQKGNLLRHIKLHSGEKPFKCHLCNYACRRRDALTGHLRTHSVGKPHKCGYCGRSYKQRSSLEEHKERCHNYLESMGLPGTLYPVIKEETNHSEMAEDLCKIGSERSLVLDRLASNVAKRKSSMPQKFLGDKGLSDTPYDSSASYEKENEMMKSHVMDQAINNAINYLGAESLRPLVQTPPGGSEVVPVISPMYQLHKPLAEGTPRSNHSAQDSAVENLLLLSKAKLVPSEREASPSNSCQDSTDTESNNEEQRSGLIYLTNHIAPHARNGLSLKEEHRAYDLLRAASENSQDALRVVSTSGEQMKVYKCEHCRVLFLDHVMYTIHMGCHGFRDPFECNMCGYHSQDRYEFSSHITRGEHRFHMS
Chain of UniProt Q96LU5 (Q96LU5 whole entry, looked up): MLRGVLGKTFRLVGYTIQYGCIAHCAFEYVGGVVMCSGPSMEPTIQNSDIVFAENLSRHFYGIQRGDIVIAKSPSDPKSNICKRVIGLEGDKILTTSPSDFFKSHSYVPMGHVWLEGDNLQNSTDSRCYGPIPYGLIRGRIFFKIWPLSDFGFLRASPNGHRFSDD
Chain of UniProt P17936 (P17936 whole entry, looked up): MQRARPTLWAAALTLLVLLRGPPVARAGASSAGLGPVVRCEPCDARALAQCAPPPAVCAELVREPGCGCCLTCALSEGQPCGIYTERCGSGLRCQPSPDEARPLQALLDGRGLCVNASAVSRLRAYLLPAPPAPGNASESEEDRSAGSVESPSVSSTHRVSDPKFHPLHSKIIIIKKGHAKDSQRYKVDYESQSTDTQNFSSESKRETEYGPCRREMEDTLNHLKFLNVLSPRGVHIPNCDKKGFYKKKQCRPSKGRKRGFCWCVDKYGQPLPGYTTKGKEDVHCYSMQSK
Chain of UniProt Q16539 (Q16539 whole entry, looked up): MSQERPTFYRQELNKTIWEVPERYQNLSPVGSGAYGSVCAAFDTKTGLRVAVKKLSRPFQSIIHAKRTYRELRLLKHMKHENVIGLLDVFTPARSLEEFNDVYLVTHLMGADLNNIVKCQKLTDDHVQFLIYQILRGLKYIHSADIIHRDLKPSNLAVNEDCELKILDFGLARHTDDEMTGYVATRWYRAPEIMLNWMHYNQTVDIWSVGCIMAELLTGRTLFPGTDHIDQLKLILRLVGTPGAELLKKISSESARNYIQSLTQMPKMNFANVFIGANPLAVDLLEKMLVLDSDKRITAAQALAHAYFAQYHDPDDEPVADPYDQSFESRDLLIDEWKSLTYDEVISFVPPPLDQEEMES
Chain of UniProt O94889 (O94889 whole entry, looked up): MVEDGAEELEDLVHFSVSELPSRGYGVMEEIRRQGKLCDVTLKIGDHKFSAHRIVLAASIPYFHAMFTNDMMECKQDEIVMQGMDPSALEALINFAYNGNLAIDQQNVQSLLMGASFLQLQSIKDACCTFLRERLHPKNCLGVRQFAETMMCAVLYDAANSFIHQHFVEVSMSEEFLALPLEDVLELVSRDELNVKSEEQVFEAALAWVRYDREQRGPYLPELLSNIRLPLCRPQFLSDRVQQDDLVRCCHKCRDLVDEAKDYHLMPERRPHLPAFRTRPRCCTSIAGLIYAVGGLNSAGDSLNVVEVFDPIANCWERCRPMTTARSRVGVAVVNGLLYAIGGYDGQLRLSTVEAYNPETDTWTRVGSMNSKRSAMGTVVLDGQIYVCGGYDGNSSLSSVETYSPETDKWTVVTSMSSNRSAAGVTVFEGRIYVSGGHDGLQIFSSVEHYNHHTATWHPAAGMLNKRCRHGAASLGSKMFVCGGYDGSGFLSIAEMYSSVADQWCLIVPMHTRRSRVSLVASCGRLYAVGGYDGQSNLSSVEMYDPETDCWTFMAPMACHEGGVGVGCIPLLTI
Chain of UniProt Q8WVP7 (Q8WVP7 whole entry, looked up): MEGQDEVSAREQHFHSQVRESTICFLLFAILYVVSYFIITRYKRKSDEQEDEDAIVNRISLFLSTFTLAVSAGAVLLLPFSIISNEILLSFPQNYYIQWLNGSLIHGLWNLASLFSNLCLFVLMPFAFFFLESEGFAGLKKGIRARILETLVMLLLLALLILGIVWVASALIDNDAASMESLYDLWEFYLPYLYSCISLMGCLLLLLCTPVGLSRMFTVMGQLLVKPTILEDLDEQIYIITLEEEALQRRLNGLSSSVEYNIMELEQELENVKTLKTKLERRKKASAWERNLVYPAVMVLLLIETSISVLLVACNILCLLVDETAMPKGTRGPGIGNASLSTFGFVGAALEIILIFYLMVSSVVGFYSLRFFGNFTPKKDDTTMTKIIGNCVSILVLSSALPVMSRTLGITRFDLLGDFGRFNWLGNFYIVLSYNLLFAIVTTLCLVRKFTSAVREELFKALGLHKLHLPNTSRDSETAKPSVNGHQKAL
Chain of UniProt Q96GX5 (Q96GX5 whole entry, looked up): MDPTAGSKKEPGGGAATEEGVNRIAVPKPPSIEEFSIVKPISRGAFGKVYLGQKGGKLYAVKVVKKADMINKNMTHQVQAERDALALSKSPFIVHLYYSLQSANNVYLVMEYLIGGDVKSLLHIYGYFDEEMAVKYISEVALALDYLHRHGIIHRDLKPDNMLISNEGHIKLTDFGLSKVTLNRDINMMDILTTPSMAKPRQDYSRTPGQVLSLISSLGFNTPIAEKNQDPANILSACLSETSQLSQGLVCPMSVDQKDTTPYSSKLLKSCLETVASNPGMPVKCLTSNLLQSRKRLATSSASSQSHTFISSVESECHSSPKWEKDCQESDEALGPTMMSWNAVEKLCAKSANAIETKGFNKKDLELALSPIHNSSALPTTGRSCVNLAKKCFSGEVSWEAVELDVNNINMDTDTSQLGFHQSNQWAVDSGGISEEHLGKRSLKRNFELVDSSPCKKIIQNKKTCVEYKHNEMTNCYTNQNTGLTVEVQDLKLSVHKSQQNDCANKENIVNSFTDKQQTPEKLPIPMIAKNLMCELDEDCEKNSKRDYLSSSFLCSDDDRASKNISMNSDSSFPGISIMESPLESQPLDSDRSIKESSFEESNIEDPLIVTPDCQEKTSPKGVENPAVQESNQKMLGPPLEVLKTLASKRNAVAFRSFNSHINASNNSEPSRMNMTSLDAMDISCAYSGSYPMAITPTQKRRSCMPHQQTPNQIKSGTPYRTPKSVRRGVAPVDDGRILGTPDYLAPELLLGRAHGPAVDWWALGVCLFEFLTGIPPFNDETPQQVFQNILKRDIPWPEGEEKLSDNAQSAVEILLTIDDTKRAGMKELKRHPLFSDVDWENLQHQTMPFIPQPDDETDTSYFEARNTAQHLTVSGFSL
Chain of UniProt P51884 (P51884 whole entry, looked up): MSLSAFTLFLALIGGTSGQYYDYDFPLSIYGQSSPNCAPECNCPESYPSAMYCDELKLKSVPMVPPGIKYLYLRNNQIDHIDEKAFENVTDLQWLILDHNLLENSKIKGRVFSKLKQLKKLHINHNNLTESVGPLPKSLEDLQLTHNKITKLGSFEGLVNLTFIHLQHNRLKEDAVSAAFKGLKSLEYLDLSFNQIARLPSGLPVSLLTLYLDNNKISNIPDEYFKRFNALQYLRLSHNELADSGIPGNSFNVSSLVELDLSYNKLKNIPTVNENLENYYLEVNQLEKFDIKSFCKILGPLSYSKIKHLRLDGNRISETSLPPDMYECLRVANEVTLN
Chain of UniProt Q6UB28 (Q6UB28 whole entry, looked up): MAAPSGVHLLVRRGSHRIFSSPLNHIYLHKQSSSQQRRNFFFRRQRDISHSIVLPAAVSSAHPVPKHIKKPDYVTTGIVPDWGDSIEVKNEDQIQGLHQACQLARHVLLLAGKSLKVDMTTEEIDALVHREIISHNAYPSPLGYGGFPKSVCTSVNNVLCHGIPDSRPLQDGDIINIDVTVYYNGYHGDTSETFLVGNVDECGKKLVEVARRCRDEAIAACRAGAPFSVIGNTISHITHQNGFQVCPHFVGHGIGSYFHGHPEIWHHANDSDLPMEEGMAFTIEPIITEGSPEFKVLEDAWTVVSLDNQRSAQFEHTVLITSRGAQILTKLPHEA

| Target | log2 fold change [1] | log2 fold change [2] | log2 fold change [3] | log2 fold change [4] | log2 fold change (Nexturastat A) | log2 fold change (vemurafenib) | log2 fold change [5] | log2 fold change [6] | log2 fold change (givinostat) | log2 fold change (barasertib) | log2 fold change [7] | log2 fold change (volasertib) | log2 fold change [8] | log2 fold change (epoxomicin) | log2 fold change [9] | log2 fold change [10] | log2 fold change (rosiglitazone) | log2 fold change [11] | log2 fold change [12] | log2 fold change [13] |
| --- | --- | --- | --- | --- | --- | --- | --- | --- | --- | --- | --- | --- | --- | --- | --- | --- | --- | --- | --- | --- |
| LPGAT1 (UniProt Q92604) | -0.077 (inactive) | 0 (inactive) | 0.034 (inactive) | 0.077 (inactive) | 0.036 (inactive) | 0.018 (inactive) | 0.086 (inactive) | -0.033 (inactive) | 0.064 (inactive) | 0.068 (inactive) | -0.206 (inactive) | -0.401 (active) | 0.063 (inactive) | 0.015 (inactive) | -0.128 (inactive) | 0.051 (inactive) | 0.012 (inactive) | -0.029 (inactive) |  |  |
| LNPEP (UniProt Q9UIQ6) | 0.018 (inactive) | 0.03 (inactive) | 0.01 (inactive) | -0.009 (inactive) | -0.051 (inactive) | -0.013 (inactive) | 0.015 (inactive) | 0.008 (inactive) | 0.014 (inactive) | -0.009 (inactive) | 0.004 (inactive) | -0.182 (inactive) | -0.016 (inactive) | 0.014 (inactive) | 0.016 (inactive) | 0.012 (inactive) | 0.016 (inactive) | -0.025 (inactive) | -0.02 (inactive) | 0.024 (inactive) |
| MAP1LC3B2 (UniProt A6NCE7) | 0.021 (inactive) | -0.034 (inactive) | -0.029 (inactive) | 0.04 (inactive) | -0.028 (inactive) | 0.088 (inactive) | 0.01 (inactive) | 0.041 (inactive) | 0.038 (inactive) | 0 (inactive) | -0.074 (inactive) | -0.072 (inactive) | 0.05 (inactive) | 0 (inactive) | -0.003 (inactive) | 0 (inactive) | 0.044 (inactive) | -0.015 (inactive) | 0.004 (inactive) | 0.108 (inactive) |
| KPNA1 (UniProt P52294) | -0.034 (inactive) | -0.056 (inactive) | -0.021 (inactive) | -0.041 (inactive) | 0.084 (inactive) | 0.035 (inactive) | 0.026 (inactive) | 0.034 (inactive) | 0.086 (inactive) | 0.012 (inactive) | -0.039 (inactive) | -0.312 (active) | 0.115 (inactive) | -0.051 (inactive) | 0.022 (inactive) | 0.055 (inactive) | 0.055 (inactive) | 0.104 (inactive) | 0.004 (inactive) | -0.082 (inactive) |
| LUM (UniProt P51884) | -0.011 (inactive) | 0.403 (inactive) | 0.042 (inactive) | 0.061 (inactive) | -0.008 (inactive) | 0.069 (inactive) | -0.266 (inactive) |  | -0.108 (inactive) |  | 0.076 (inactive) | 0.225 (inactive) | -0.269 (inactive) | -0.145 (inactive) | 0.2 (inactive) | -0.167 (inactive) |  | 0.054 (inactive) |  |  |
| MASTL (UniProt Q96GX5) | 0.032 (inactive) | 0.187 (inactive) |  | -0.056 (inactive) | -0.149 (inactive) | -0.028 (inactive) |  | -0.032 (inactive) | -0.038 (inactive) | -0.013 (inactive) | -0.02 (inactive) |  | 0.045 (inactive) | 0.113 (inactive) | -0.048 (inactive) | -0.143 (inactive) | -0.006 (inactive) | 0.081 (inactive) |  |  |
| MAML1 (UniProt Q92585) | -0.05 (inactive) | -0.035 (inactive) |  | 0.199 (inactive) | 0.039 (inactive) | 0.038 (inactive) |  |  | 0.299 (inactive) |  |  |  |  | 0.059 (inactive) | -0.092 (inactive) | -0.055 (inactive) |  |  |  |  |
| MFSD1 isoform 6 (UniProt Q9H3U5) | 0.056 (inactive) | -0.008 (inactive) | -0.046 (inactive) |  | -0.106 (inactive) | -0.053 (inactive) | -0.059 (inactive) | 0.021 (inactive) | 0.008 (inactive) | 0.041 (inactive) | -0.022 (inactive) | 0.053 (inactive) | -0.01 (inactive) | 0 (inactive) | -0.023 (inactive) | -0.025 (inactive) | -0.016 (inactive) |  | -0.069 (inactive) | -0.012 (inactive) |
| MAPK14 (UniProt Q16539) | 1.62 (active) | 0.615 (inactive) | 0.111 (inactive) | 0.022 (inactive) |  | 0.059 (inactive) | 0.339 (inactive) | 0.002 (inactive) | 0.03 (inactive) | -0.029 (inactive) | -0.065 (inactive) | -0.516 (inactive) | -0.067 (inactive) |  | 0.088 (inactive) | 0.052 (inactive) | 0.067 (inactive) | -0.231 (inactive) | 0.03 (inactive) | -0.03 (inactive) |
| ITGA2B (UniProt P08514) | -0.071 (inactive) | 0.064 (inactive) | -0.058 (inactive) | -0.052 (inactive) | 0.121 (inactive) | -0.105 (inactive) | 0.134 (inactive) |  | 0.09 (inactive) |  |  | 0.134 (inactive) | -0.211 (inactive) | -0.089 (inactive) | -0.011 (inactive) | 0.067 (inactive) |  | 0.117 (inactive) | -0.173 (inactive) | -0.07 (inactive) |
| IMMP1L (UniProt Q96LU5) | 0.003 (inactive) | 0.067 (inactive) | 0.008 (inactive) | -0.029 (inactive) | -0.085 (inactive) | -0.055 (inactive) | -0.031 (inactive) | 0.273 (inactive) | -0.048 (inactive) | -0.024 (inactive) | -0.012 (inactive) | -0.055 (inactive) | -0.02 (inactive) | -0.015 (inactive) | -0.031 (inactive) | 0.017 (inactive) | -0.003 (inactive) | -0.097 (inactive) |  |  |
| IKZF1 isoform 2 (UniProt Q13422) | 0.141 (inactive) | -0.068 (inactive) |  |  |  | 0.095 (inactive) |  | -0.002 (inactive) | -0.135 (inactive) | -0.08 (inactive) |  |  | -0.011 (inactive) |  | -0.034 (inactive) | -0.043 (inactive) | 0.078 (inactive) |  |  |  |
| IGFBP3 isoform 2 (UniProt P17936) | -0.187 (inactive) |  | 0.1 (inactive) | 0.205 (inactive) | 0.204 (inactive) | 0.031 (inactive) | 0.076 (inactive) |  |  |  |  | -0.507 (inactive) |  | -0.251 (inactive) |  | -0.238 (inactive) |  | 0.199 (inactive) | 0.075 (inactive) | -0.555 (inactive) |
| MAP4 isoform 5 (UniProt P27816) | 0.013 (inactive) | 0.055 (inactive) | -0.173 (inactive) |  | 0.105 (inactive) |  | -0.01 (inactive) | -0.161 (inactive) | -0.028 (inactive) | -0.114 (inactive) | -0.001 (inactive) | -0.046 (inactive) | -0.258 (inactive) | 0.134 (inactive) | -0.03 (inactive) |  | 0.008 (inactive) |  |  |  |
| LMBR1 isoform 3 (UniProt Q8WVP7) | -0.156 (inactive) | 0.17 (inactive) | 0.128 (inactive) | 0.036 (inactive) | 0.134 (inactive) | 0.049 (inactive) | 0.175 (inactive) | -0.086 (inactive) | 0 (inactive) | -0.007 (inactive) |  | -0.452 (inactive) |  | 0.26 (inactive) | -0.074 (inactive) | 0.049 (inactive) | -0.037 (inactive) | 0.033 (inactive) | -0.456 (inactive) | -0.314 (inactive) |
| KLHL18 (UniProt O94889) | -0.068 (inactive) | -0.009 (inactive) | 0.003 (inactive) |  | -0.099 (inactive) | -0.05 (inactive) | -0.051 (inactive) | 0.06 (inactive) | -0.049 (inactive) | 0.11 (inactive) | 0.075 (inactive) | -0.178 (inactive) | -0.123 (inactive) | 0.36 (active) | -0.038 (inactive) | -0.073 (inactive) | -0.019 (inactive) | 0 (inactive) | -0.01 (inactive) | 0.034 (inactive) |
| METAP1D (UniProt Q6UB28) | -0.022 (inactive) | 0.009 (inactive) | 0.047 (inactive) | -0.09 (inactive) | -0.087 (inactive) | -0.032 (inactive) | -0.053 (inactive) | 0.056 (inactive) | -0.054 (inactive) | -0.074 (inactive) | 0.031 (inactive) | -0.082 (inactive) | 0.051 (inactive) | 0.074 (inactive) | -0.039 (inactive) | -0.065 (inactive) | 0.013 (inactive) | 0.052 (inactive) |  |  |
| KMT2C isoform 3 (UniProt Q8NEZ4) | -0.053 (inactive) | -0.07 (inactive) |  |  | -0.046 (inactive) | -0.103 (inactive) |  | -0.033 (inactive) | 0.011 (inactive) | -0.003 (inactive) | -0.908 (active) |  | -0.02 (inactive) | -0.004 (inactive) | 0.009 (inactive) | 0 (inactive) | 0.009 (inactive) | 0.026 (inactive) | 0.031 (inactive) | -0.337 (active) |
